Cycloheximide cs = affects cycloheximide protein synthesis inhibition readout, counter-screen | actives 12% (n = 300,000) | max response, % | cell reporter, cycloheximide protein synthesis inhibition counterscreen; in the data active means max response mostly above about 13%, no sharp cut-off; inactive means mostly below about 14%; further: read at 38.3 µM for the half of the compounds with a filed dose; 0% is about no effect
Shiga toxin inh = Shiga toxin inhibition. Vero cells, Shiga toxin protein synthesis inhibition reporter. inhibition, % at 38.7 µM. actives 9.2% (n = 290,000); in the data active means inhibition mostly above about 28%, no sharp cut-off; inactive means mostly below about 43%; further: 0% is about no effect
Tb PYK inh = blocks Trypanosoma brucei pyruvate kinase; TbPYK enzyme, Kinase-Glo Plus ATP luminescence, 45 min; Potency, µM (doses to about 76.8 µM), for the others: at the highest dose activity, negative = inhibition, most hits filed as inhibitors; Q57TT1; actives 0.12% (n = 410,000); AID 624173; further: potency means the concentration at half of the fitted maximal effect; on the % scale 0 is the no-effect control and ±100 the full control effect; nearly all actives have a fitted effect of over 50% in size
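Luminescent Kinase-Glo Plus end-point after 45 min room-temperature reaction of T. brucei pyruvate kinase started with 130 uM ADP (final). Buffer TEA 50 mM pH 7.2 with KCl, MgCl2, BSA, Tween-20; titration-based qHTS with fitted concentration-effect curves.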
LmPK inh = LmPK (Leishmania mexicana) enzyme inhibition; purified LmPK, Kinase-Glo ATP luminescence, 1 h; Potency, µM (series often up to 57.5 µM), without a hit: top-dose activity change, negative = inhibition, usual class: inhibitors; actives 0.37% (n = 290,000); further: potency means the concentration at half of the fitted maximal effect; on the % scale 0 is the no-effect control and ±100 the full control effect
Target sequence (Q27686 whole entry, looked up): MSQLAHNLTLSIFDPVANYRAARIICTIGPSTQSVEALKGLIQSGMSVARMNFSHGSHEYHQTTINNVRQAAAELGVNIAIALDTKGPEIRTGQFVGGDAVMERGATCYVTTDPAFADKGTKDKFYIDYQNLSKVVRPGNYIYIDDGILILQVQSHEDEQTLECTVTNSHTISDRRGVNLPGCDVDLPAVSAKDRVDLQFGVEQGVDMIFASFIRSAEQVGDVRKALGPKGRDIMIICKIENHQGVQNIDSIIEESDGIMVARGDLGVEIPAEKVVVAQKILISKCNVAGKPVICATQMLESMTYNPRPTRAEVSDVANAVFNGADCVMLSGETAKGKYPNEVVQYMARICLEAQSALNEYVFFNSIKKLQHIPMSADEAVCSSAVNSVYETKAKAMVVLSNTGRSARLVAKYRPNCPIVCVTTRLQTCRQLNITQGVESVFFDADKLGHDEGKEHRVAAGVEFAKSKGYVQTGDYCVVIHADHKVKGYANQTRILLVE
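Pyruvate kinase activity monitored as ATP production (luciferase luminescence). Conditions: 0.1 nM enzyme, 0.5 mM PEP, 0.1 mM ADP, 1 h, RT; normalized against uninhibited and no-enzyme wells.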
SARS PLpro yeast = blocks SARS-CoV papain-like protease in a yeast assay; Potency, µM (titrated, usually from 32.9 µM), inactives show at the highest dose activity, positive = growth rescue, usual class: activators; S. cerevisiae expressing SARS-CoV PLpro, growth rescue; actives 0.19% (n = 330,000); calls by dose curve; further: potency means the concentration at half of the fitted maximal effect; 0% is about no effect; nearly all actives have a fitted effect of over 55% in size
NS1 inh = influenza NS1 inhibition | Potency, µM (series often up to 46.1 µM), without a hit: top-dose activity, positive = more growth | actives 0.4% (n = 270,000) | AID 2326; calls by dose curve; further: potency means the concentration at half of the fitted maximal effect; actives are rising curves; nearly all actives have a fitted effect of over 50% in size
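A cell-based growth assay was used: compounds that relieve NS1-induced slow growth of budding yeast raise OD600. Assay medium was yeast nitrogen base with ammonium sulphate and -URA supplement, pH 6.0, with 2% galactose.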
* = called active by the depositor; i = inactive; ? = inconclusive; / = no result shown; + = active, no number; [ ] = dose if it differs, or a comment. Only a selection was taken, and hits are over-represented in it overall. Unless noted, the call rests on the fitted dose curve; in most records, active means well fitted curve in the direction sought with a large enough effect; inconclusive means small, poorly fitted or top-dose-only effect, or another doubt; inactive means no such curve, though single readings can be large; an effect the other way counts as inactive or inconclusive.

SMILES | Cycloheximide cs | Shiga toxin inh | Tb PYK inh | LmPK inh | SARS PLpro yeast | NS1 inh
C#CCn1cnc2c(cnn2-c2ccc(C)c(C)c2)c1=O | 35* | 141* | -2% | 0% | -3% | 0%
COCCN(C(=O)c1ccc(N2CCCC2=O)cc1)c1c(N)n(Cc2ccccc2)c(=O)[nH]c1=O | / | / | 1% | / | -6% | /
Cc1sc(N)nc1-c1ccc(Oc2ccccc2)cc1 | 19* | 78 | 1% | 2% | -21% | -135%
Cc1ccccc1CSc1nc2ccsc2c(=O)n1CCC(C)C | / | / | 0% | / | / | /
Nc1nc(-c2ccc3c(c2)CCO3)cs1 | 38* | 98* | 0% | -13% | 0% | /
O=[N+]([O-])c1cccc(NC(=S)N2CCc3ccccc3C2)c1 | 59* | 79* | -5% | -3% | -1% | /
O=C(COC(=O)c1n[nH]c2ccccc12)NCCc1ccccc1 | / | / | 1% | / | 3% | /
CCc1ccc(NC(=O)c2ccc3c(O)c(S(=O)(=O)c4ccccc4)c(=O)[nH]c3c2)cc1 | / | / | -3% | / | / | /
CCCn1c(N)c(N(CCOC)C(=O)c2ccc(N(C)S(=O)(=O)c3ccc(C)cc3)cc2)c(=O)[nH]c1=O | / | / | 2% | / | -4% | /
Fc1ccccc1C1CC(c2ccco2)=Nc2ccccc2S1 (centres undefined) | 49* | 104* | -14% | 1% | -5% | -65%
Cc1ccc(-c2cc(C(=O)Nc3cnn(C(C)C)c3)no2)cc1 | 22* | -2 | 0% | -2% | 2% | -11%
COC(=O)c1c(-c2cccs2)csc1NC(=O)c1cccnc1 | 37* | 60* | -20% | 3% | -12% | -86%
CC(=O)c1cccc(Nc2nc(N3CCOCC3)nc(N3CCOCC3)n2)c1 | -11 | -2 | 3% | -5% | -7% | 7%
O=C(Cn1cccc1C(=O)c1ccccc1)NCc1ccccc1 | 9 | 22 | -4% | 7% | 7% | 3%
CN(C)CCNc1ncnc2c1cnn2-c1ccc(Cl)cc1 | 30* | 56 | 0% | 14% | -1% | 7%
COc1ccc(NC(=O)c2cc(-c3cc(F)ccc3OCC3CCCO3)n[nH]2)c(C)c1 (centres undefined) | / | / | -1% | / | / | /
O=C(/C=C/Nc1ccccc1F)c1ccc(Br)cc1 | 61* | 87* | -1% | ? | 13% | -17%
Cc1ccccc1N1CCN(C2CCCN(C(=O)c3ccnn3C)C2)CC1 (centres undefined) | 7 | 23 | 10% | 5% | -3% | 12%
O=C(NC(c1ccc(Cl)cc1)c1c(O)ccc2ccccc12)c1ccccc1 (centres undefined) | 33* | -4 | 2% | 0% | -2% | ?
O=C(O)c1nn(CCSc2ccccc2F)c(=O)c2ccccc12 | 23* | 52 | 0% | 5% | 0% | -5%
O=C(Nc1ccccc1)Nc1nnc(Cc2ccccc2F)s1 | 2 | -2 | 0% | 1% | -6% | -2%
CCN(CC(=O)Nc1c(F)cccc1F)C(=O)CNC(=O)c1cccc(C)c1 | -2 | -8 | 12% | -3% | 0% | 6%
COc1ccccc1NC(=S)Nc1ccccn1 | -1 | 13 | -20% | -4% | ? | -1%
COc1ccccc1Nc1nc(-c2ccc(F)cc2)c2c(n1)-c1ccccc1OC2 | / | / | 11% | / | / | /
O=C(NCCCc1ccccc1)Nc1ccccc1 | 19 | 35 | -5% | -5% | 4% | -14%
SMILES | Cycloheximide cs | Shiga toxin inh | Tb PYK inh | LmPK inh | SARS PLpro yeast | NS1 inh
O=S(=O)(c1cc(F)ccc1F)N1CCN(C2CCCCC2)CC1 | -3 | -5 | -4% | -1% | 0% | 7%
C=CCNC(=S)Nc1c(C(=O)OC)[nH]c2cc(OC)ccc12 | 19* | 30 | -24% | -20% | 1% | 5%
COc1ccc(/C=C/C(=O)NC2CCCCCC2)cc1S(=O)(=O)N1CCOCC1 | 19* | 21 | 0% | -3% | 12% | -1%
COc1ccc2c(CC(=O)NC(Cc3ccc(Cl)cc3)C(=O)O)cc(=O)oc2c1C (centres undefined) | -1 | 2 | 0% | 2% | -1% | 2%
CCOCCn1c(N2CCN(c3ccccc3)CC2)nc2c1c(=O)[nH]c(=O)n2C | 21* | 57 | -4% | -12% | 1% | -4%
O=C(NCc1ccccn1)c1cc(-c2ccccc2)on1 | 36* | 141* | -13% | -6% | -3% | -7%
CC(Sc1ccc(Cl)cc1)C(=O)NNC(=O)c1ccccc1O (centres undefined) | 6 | 23 | 2% | -1% | / | -58%
O=C(c1ccc(F)cc1)n1nc(-c2ccccc2)nc1NCc1ccc(F)cc1 | / | / | -1% | / | / | /
Cc1ccc2[nH]c(-c3ccc(F)cc3F)cc(=O)c2c1 | 32* | + | / | / | / | /
COc1ccc(NC(=O)Nc2cc(C)ccc2OC)cc1 | 24* | 0 | 1% | -3% | 1% | -3%
Cc1cccc2c1NC(=O)C21N2CCCC2C(C(=O)c2ccc3ccccc3c2)C12C(=O)Nc1ccccc12 (centres undefined) | 16* | 20 | 6% | -2% | -2% | 3%
COc1ccc(/C(O)=C2\C(=O)C(=O)N(Cc3ccco3)C2c2cc(OC)ccc2OC)cc1 (centres undefined) | 0 | -6 | -8% | 0% | 1% | 5%
CCOC(=O)c1cnc(-c2ccccc2)nc1N | 57* | 126* | 1% | -18% | -11% | -3%
CCn1nc(CC(C)C)cc1C(=O)N1CCCC(Nc2ccc(OC)cc2)C1 (centres undefined) | -4 | 0 | -9% | 7% | -5% | ?
CSc1ccccc1OCc1cc(C(=O)NC(C)Cn2cncn2)no1 (centres undefined) | 13* | 18 | 1% | -3% | -3% | 1%
O=C(Nc1ncc([N+](=O)[O-])s1)c1cccc([N+](=O)[O-])c1 | 43* | 105* | -16% | 13µM* | -8% | -76%
Cc1oc2ccc(O)c(CN3CCN(C)CC3)c2c1C(=O)Nc1cccc(C(F)(F)F)c1 | / | / | 2% | / | / | /
Fc1cc(F)nc(NCc2ccccc2)n1 | -4 | -4 | -7% | -1% | -2% | 3%
Cc1cc(=O)[nH]c(N/N=C/c2c[nH]c3ccccc23)n1 | 29* | 27 | -4% | -4% | -1% | 7%
CC(=O)c1ccc(NC(=O)CSc2nc(N3CCOCC3)nc(N3CCOCC3)n2)cc1 | 42* | 62* | 2% | -2% | 1% | 5%
C[C@H]1CN([C@@H](C)CO)C(=O)c2cc(Br)cnc2O[C@@H]1CN(C)S(=O)(=O)c1ccccc1 | / | / | -8% | / | / | /
Cc1ccc(NC(=O)CSCc2ccc(F)cc2)cc1 | 51* | 76* | 0% | 0% | 0% | -37%
CCN(CC)C(=O)COCc1cc(-c2ccc3c(c2)OCO3)on1 | 21* | 42 | 2% | -1% | 1% | -2%
Cc1cc(C)cc(NC(=O)c2ccc3c(c2)CCN3S(C)(=O)=O)c1 | 23 | 17 | 2% | -4% | -2% | -3%
O=c1c2ccccc2sn1-c1ccccc1F | / | / | 7.1µM* | / | / | /
Cc1ccc(/C=N/Nc2cc(C)nc(NCc3ccccc3)n2)cc1 | 19* | 29 | -2% | 4% | -5% | -54%
Cc1nnc(SCC(=O)NCc2cccs2)n1-c1ccccc1 | -1 | 17 | -1% | 6% | -1% | 6%

Source: PubChem (National Center for Advancing Translational Sciences (NCATS))
